According to patent US20040110161, “Method for detecting mutations in nucleotide sequences” (published 2004):

T1: MutS (Cy5-labeled) (Escherichia coli, UniProt P23909 P23909:1-853)
T1 sequence: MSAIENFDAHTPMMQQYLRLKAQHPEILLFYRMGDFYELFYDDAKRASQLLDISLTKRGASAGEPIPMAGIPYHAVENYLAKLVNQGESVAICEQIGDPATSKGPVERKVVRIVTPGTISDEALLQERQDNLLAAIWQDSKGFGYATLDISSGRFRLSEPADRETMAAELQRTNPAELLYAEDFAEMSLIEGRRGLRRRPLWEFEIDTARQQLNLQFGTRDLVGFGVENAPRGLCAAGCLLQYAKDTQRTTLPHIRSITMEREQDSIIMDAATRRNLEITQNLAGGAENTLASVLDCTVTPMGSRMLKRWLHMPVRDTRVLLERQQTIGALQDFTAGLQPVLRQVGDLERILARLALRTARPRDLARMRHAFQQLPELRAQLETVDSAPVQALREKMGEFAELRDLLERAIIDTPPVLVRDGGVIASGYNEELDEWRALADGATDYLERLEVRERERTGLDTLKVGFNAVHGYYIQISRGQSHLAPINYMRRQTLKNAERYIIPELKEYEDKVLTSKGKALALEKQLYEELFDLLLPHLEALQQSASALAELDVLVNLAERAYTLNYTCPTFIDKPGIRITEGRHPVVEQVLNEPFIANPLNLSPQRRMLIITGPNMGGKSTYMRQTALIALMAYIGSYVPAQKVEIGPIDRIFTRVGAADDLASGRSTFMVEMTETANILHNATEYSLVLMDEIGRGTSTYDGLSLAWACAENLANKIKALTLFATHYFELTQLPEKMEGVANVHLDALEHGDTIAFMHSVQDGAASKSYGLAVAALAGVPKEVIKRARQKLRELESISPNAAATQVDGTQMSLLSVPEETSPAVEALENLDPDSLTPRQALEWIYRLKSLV

B1: p53 AT (dsDNA)
DNA 1: AAAGTTCCTGCATGGGCGGCATGAACCGGAGGCCCATC
DNA 2: AGGATGGGCCTCCGGTTCATGCCGCCCATGCAGGAACT
B2: bcl AT (dsDNA)
DNA 1: AAGGTCGCGGGATGCGGCTGGATGGGGCGTGTGCCCGGG
DNA 2: AGCCCGGGCACACGCCCCATCCAGCCGCATCCCGCGACC
B3: Brc AT (dsDNA)
DNA 1: AAATGTTATTACGGCTAATTGTGCTCACTGTACTTGGAA
DNA 2: CATTCCAAGTACAGTGAGCACAATTAGCCGTAATAACAT
B4: Met AT (dsDNA)
DNA 1: AACTATAGTATTCTTTATCATACATGTCTCTGGCAAGAC
DNA 2: TGGTCTTGCCAGAGACATGTATGATAAAGAATACTATAG
B5: Rb AT (dsDNA)
DNA 1: AAATAAGATCAAATAAAGGTGAATCTGAGAGCCATGCAA
DNA 2: CCTTGCATGGCTCTCAGATTCACCTTTATTTGATCTTAT
B6: MSH AT (dsDNA)
DNA 1: AACCTTTCTCCAAAATGGCTGGTCGTACATATGGAACAG
DNA 2: ACCTGTTCCATATGTACGACCAGCCATTTTGGAGAAAGG
B7: APC AT (dsDNA)
DNA 1: AAGATCTTCAGCTGACCTAGTTCCAATCTTTTCTTTTAT
DNA 2: AAATAAAAGAAAAGATTGGAACTAGGTCAGCTGAAGATC

Target: T1, MutS (Cy5-labeled)
Assay: agarose chip
Details: tags: Cy5 nonspecific amine label; also Gene Check unlabeled in EMSA; label: 5'-biotin, 5'-Cy3

Binder	binding signal
B1	48.7 fluorescence units
B2	51.2 fluorescence units
B3	52.4 fluorescence units
B4	46.3 fluorescence units
B5	59.6 fluorescence units
B6	45.9 fluorescence units
B7	40.5 fluorescence units
